Experimental findings from PubChem BioAssay (EPA / NIEHS) are described below.

Structures are written as SMILES. Activity calls are given as the source filed them. How the source made its calls: active means hit-call score of the fitted dose curve at least 0.9, where 1 is the maximum; inactive means score below 0.9.

Read-out in experiment [1]: Forkhead box O1 (FOXO1), FOXO1 (gene 2308)
The experiment is described as follows: LTEA_HepaRG_FOXO1: Life Technologies and Expression Analysis (LTEA) Assay for Forkhead box O1 (FOXO1) using HepaRG (AID 2283456). To be noted: mRNA level, 48 h; actives raise or lower the signal. In short, it runs like this: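 Using one lot of HepaRG hepatic cells kept in 0.5% DMSO, the team applied test chemicals in duplicate, half-log dilutions from 100 uM, for 48 h. Expression, normalised to ACTB/GAPDH/POLR2A, was compared with vehicle in either direction.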

Experiment [2] in a line: CEETOX_H295R_TESTO: CeeTox H295R High-throughput Steroidogenesis Assay for Testosterone (TESTO) (AID 2283457).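 Further: cells exposed to chemicals for 48 h before medium collection.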 To be noted: actives raise or lower the signal. In short, it runs like this: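 H295R adrenal cells, passage ≤10, exposed to chemicals for 48 h. Testosterone in medium measured by MTBE extraction and HPLC-MS/MS against a 7-point standard curve. Bidirectional fit versus DMSO; MTT viability checked in the same wells.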

Read-out in experiment [3]: growth arrest and DNA damage 45 (GADD45A), GADD45A (gene 1647)
Description: LTEA_HepaRG_GADD45A: Life Technologies and Expression Analysis (LTEA) Assay for growth arrest and DNA damage 45 (GADD45A) using HepaRG (AID 2283458). The following applies: mRNA level, 48 h; actives raise or lower the signal. In short, it runs like this: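 HepaRG, 48 h exposure, 8 conc. (top 100 uM, half-log steps), 0.5% DMSO vehicle, duplicates. Read-out: qRT-PCR mRNA level, housekeeping-normalized (ACTB/GAPDH/POLR2A). Curves fit bidirectionally vs DMSO baseline.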

Read-out in experiment [4]: Forkhead box O3 (FOXO3), FOXO3 (gene 2309)
The experiment is described as follows: LTEA_HepaRG_FOXO3: Life Technologies and Expression Analysis (LTEA) Assay for Forkhead box O3 (FOXO3) using HepaRG (AID 2283459). To be noted: mRNA level, 48 h; actives raise or lower the signal. In short, it runs like this: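 Gene-expression endpoint: FOXO3 transcript level by qRT-PCR in HepaRG cultures treated 48 h with chemicals up to 100 uM (half-log, 0.5% DMSO vehicle).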

Read-out in experiment [5]: ABC Transporter (ABCB1), ABCB1 (gene 5243)
Description: LTEA_HepaRG_ABCB1: Life Technologies and Expression Analysis (LTEA) Assay for ABC Transporter (ABCB1) using HepaRG (AID 2283460). The following applies: mRNA level, 48 h; actives raise or lower the signal. In short, it runs like this: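 Human liver HepaRG line treated 48 h with up to 100 uM compound (eight half-log points, 0.5% DMSO); ABCB1 mRNA change fitted bidirectionally against DMSO controls.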

Read-out in experiment [6]: growth arrest and DNA damage 45 (GADD45B), GADD45B (gene 4616)
Description: LTEA_HepaRG_GADD45B: Life Technologies and Expression Analysis (LTEA) Assay for growth arrest and DNA damage 45 (GADD45B) using HepaRG (AID 2283461). The following applies: mRNA level, 48 h; actives raise or lower the signal. In short, it runs like this: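 Differentiated human HepaRG cells in serum-free induction medium exposed 48 h in duplicate to eight concentrations, top 100 uM, half-log steps, 0.5% DMSO. GADD45B mRNA by TaqMan qRT-PCR, normalized to ACTB, GAPDH, POLR2A; bidirectional fit versus DMSO.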

Read-out in experiment [7]: ABC Transporter (ABCC3), ABCC3 (gene 8714)
The experiment is described as follows: LTEA_HepaRG_ABCC3: Life Technologies and Expression Analysis (LTEA) Assay for ABC Transporter (ABCC3) using HepaRG (AID 2283462). To be noted: mRNA level, 48 h; actives raise or lower the signal. In short, it runs like this: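 Differentiated human HepaRG cells exposed 48 h in serum-free induction medium, 0.5% DMSO vehicle, 8-point half-log series to 100 uM in duplicate. ABCC3 mRNA by qRT-PCR, normalised to ACTB, GAPDH, POLR2A; bidirectional fit vs DMSO.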

Read-out in experiment [8]: ABC Transporter (ABCB11), ABCB11 (gene 8647)
The experiment is described as follows: LTEA_HepaRG_ABCB11: Life Technologies and Expression Analysis (LTEA) Assay for ABC Transporter (ABCB11) using HepaRG (AID 2283463). To be noted: mRNA level, 48 h; actives raise or lower the signal. In short, it runs like this:
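Using HepaRG cultures held in 0.5% DMSO, chemicals were tested at half-log dilutions from 100 uM for 48 h. Induction or suppression of ABCB11 mRNA, normalized to ACTB, GAPDH and POLR2A, was fitted bidirectionally against vehicle.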

Read-out in experiment [9]: Cytochrome P450 (CYP1A1), CYP1A1 (gene 1543)
Description: LTEA_HepaRG_CYP1A1: Life Technologies and Expression Analysis (LTEA) Assay for Cytochrome P450 (CYP1A1) using HepaRG (AID 2283454). To be noted: mRNA level, 48 h; actives raise or lower the signal. In short, it runs like this:
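Differentiated human HepaRG cells, after 48 h plating, exposed in duplicate for 48 h in serum-free induction medium to 8 half-log concentrations up to 100 uM in 0.5% DMSO. CYP1A1 mRNA by qRT-PCR, normalized to ACTB/GAPDH/POLR2A; bidirectional fit versus DMSO.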

Consider `C[C@]12C=CC3=C4CCC(=O)C=C4CC[C@H]3[C@@H]1CC[C@@H]2O`, for which the compound was classed as inactive in experiment [1], in experiment [3], in [4], in experiment [5], in experiment [6] and in experiment [7]. For the same compound, the AC50 (in general, the concentration at which the activity in the assay is half-maximal) in [2] was 83 µM (active); in experiment [8], 27.3 µM (active).

Take `Oc1ccc2ccc3cccc4ccc1c2c34`: the AC50 in experiment [9] was 27.5 µM (active). Further, the result in [1], in experiment [3], in [4], in [5], in experiment [6] and in experiment [7] was inactive. Also, in experiment [8], the result was inactive.

On to `O=Cc1ccco1`, for which the AC50 in experiment [9] was 50 µM (active). Further, the result in [1], in experiment [3], in experiment [4], in experiment [5], in [6] and in [7] was inactive.

For `CCCCCOC(=O)c1ccccc1C(=O)OCCCCC`, the AC50 in experiment [9] is 18 µM (active). The outcome in [1], in experiment [3], in [4], in [5], in experiment [6] and in experiment [7] was inactive.

Turning to `O=C1CCCO1`, the outcome in experiment [9], in experiment [1], in [4], in experiment [6], in experiment [7] and in [8] was inactive. Moreover, the results for the AC50 in experiment [3] and in experiment [5] were 50 µM (active) and 9.92 µM (active), respectively.

As for `COP(=S)(OC)SCN1C(=O)c2ccccc2C1=O`, the AC50 in [9] is 30.9 µM (active). For the same compound, the outcome in experiment [1], in experiment [3], in experiment [4], in experiment [5], in experiment [6] and in experiment [7] was inactive. Moreover, the outcome in experiment [8] was inactive.

On to `Brc1ccc(Oc2ccccc2)cc1`, for which the AC50 in experiment [9] is 50 µM (active). Also, the compound was called inactive in experiment [1], in [3], in experiment [4], in experiment [5], in [6] and in [7]. In addition, in experiment [8], the result was inactive.

With `O=C(O)C1C2CCC(O2)C1C(=O)O` (configuration not stated), the values for the AC50 in experiment [9] and in [4] were 82.6 µM (active) and 37.4 µM (active), respectively. In addition, the outcome in experiment [1], in [3], in [5], in [6] and in experiment [7] was inactive.

On to `Cc1ccc([N+](=O)[O-])cc1`, for which the AC50 in experiment [9] was 9.92 µM (active); in experiment [5] it was 2.47 µM (active). Further, the compound was called inactive in [1], in experiment [3], in experiment [4], in experiment [6], in experiment [7] and in [8].

Take `CCC(C)c1ccc(O)cc1` (configuration not stated): the outcome in experiment [9], in experiment [1], in [3], in [4], in experiment [5] and in [6] was inactive. For the same compound, the result in experiment [7] and in experiment [8] was inactive.

Consider `O=[N+]([O-])c1ccc(Oc2ccc(Cl)cc2Cl)cc1`, for which the AC50 in [9] was 22.8 µM (active). Further, the outcome in [1], in [3], in experiment [4], in experiment [6] and in [7] was inactive.

Turning to `CCN(CC)CCO`, the outcome in experiment [9], in experiment [1], in experiment [3], in experiment [4], in [5] and in experiment [6] was inactive. The compound was called inactive in experiment [7] and in experiment [8].

`Cn1cc(-c2ccccc2)c(=O)c(-c2cccc(C(F)(F)F)c2)c1`: the AC50 in experiment [9] was 32.6 µM (active); in experiment [5] it was 7.25 µM (active). The compound was called inactive in experiment [1], in experiment [3], in experiment [4], in experiment [6], in experiment [7] and in [8].

For `CN(C)C(=O)Nc1ccc(Cl)cc1`, in [9], the AC50 is 38 µM (active). Moreover, the compound was classed as inactive in experiment [1], in experiment [3], in experiment [4], in experiment [5], in experiment [6] and in experiment [7]. Also, in experiment [8], the outcome was inactive.

Consider `[O-][Cl+]O`, for which the result in [9], in experiment [1], in [3], in [4], in experiment [5] and in experiment [6] was inactive. In [7], the compound was classed as inactive.

Regarding `COC(=O)c1ccccc1N`, the outcome in experiment [9], in experiment [1], in experiment [3], in experiment [4], in experiment [5] and in [6] was inactive. The outcome in [7] and in experiment [8] was inactive.

Turning to `c1ccc2c(c1)oc1ccccc12`, the AC50 in experiment [9] is 50 µM (active). For the same compound, the result in [1], in [3], in experiment [4], in experiment [5], in experiment [6] and in [7] was inactive. In addition, the outcome in [8] was inactive.

As for `c1ccc(NNc2ccccc2)cc1`, the values for the AC50 in experiment [9] and in experiment [6] were 31.6 µM (active) and 50 µM (active), respectively. Besides, the call in experiment [1], in [3], in experiment [4], in experiment [5], in experiment [7] and in experiment [8] was inactive.

For `Nc1ccc(Oc2ccc(N)cc2)cc1`, the AC50 in [9] is 37.5 µM (active). For the same compound, the result in [1], in experiment [3], in experiment [4], in experiment [5], in experiment [6] and in [7] was inactive. Further, the outcome in experiment [8] was inactive.

For `N#CC(Br)(Br)C(N)=O`, the compound was called inactive in [9], in experiment [1], in experiment [3], in [4], in [5] and in experiment [6]. In experiment [7], the result was inactive.

Take `C=CCc1ccc2c(c1)OCO2`: the AC50 in experiment [9] was 50 µM (active). Besides, the compound was classed as inactive in experiment [1], in [3], in experiment [4], in experiment [5], in experiment [6] and in experiment [7].

Regarding `Clc1ccc(Cl)c(Cl)c1`, the call in [9], in experiment [1], in experiment [4], in [5], in [6] and in [7] was inactive. Also, the half-maximal activity concentration (AC50) in [3] is 9.92 µM (active).
